PubChem BioAssay AID1851 (National Center for Advancing Translational Sciences (NCATS), 2009)
Several values for one entry are separate records, joined by “and”; a condition that tells them apart may be missing. Equal values may be shown once. Hit rate of the full screen: of about 16,000 compounds, about 2,600 (16%) were called active. Inconclusive results (about 20%) are left out. These entries were drawn from the full list. A number with no mark means an inactive call. Calls come from the whole dose curve; as a rule, active = well fitted curve in the direction sought with a large enough effect; inconclusive = small, poorly fitted or top-dose-only effect, or effect the other way; inactive = no such curve, though single readings can be large or run the other way.

Target: Cytochrome P450 2D6 (Homo sapiens) (UniProt P10635)
Test: Cytochrome panel assay with activity outcomes
Details: recombinant CYP, pro-luciferin dealkylation, luminescence, p450-cyp2d6; series mostly up to 57.1 µM; activity, negative = inhibition: at the top concentration
Procedure: The P450 gene superfamily is involved in the metabolism and clearance of xenobiotics. This assay used various human CYP P450 isozymes to measure the dealkylation of various pro-luciferin substrates to luciferin. The luciferin is then measured by luminescence after the addition of a luciferase detection reagent. Pro-luciferin substrate concentration in the assay was equal to its KM for its CYP P450 isozyme. Inhibitors and some substrates limit the production of luciferin, and decrease measured luminescence.
NCGC Assay Protocol Summary:
1, Reagent, 2 uL, Isozyme and Pro-Luciferin
2, Library compounds, 23 nl, 40 uM to 0.24 nM dilution series
3, Controls, 23 nl, Isozyme specific inhibitor
4, Reagent, 2 uL, NADPH regeneration solution
5, Incubation time, 60 min, Isozyme specific temperature
6, Reagent, 4ul, Detection reagent
7, Incubation time, 20 min, Isozyme specific temperature
8, Detection, 1 sec, ViewLux luminescent read
The luciferase-based P450-GloTM Screening Systems were obtained from Promega (Madison, WI) for CYP 1A2 (V9770), CYP 2C9 (V9790), CYP2 C19 (V9880), CYP 2D6 (V9890), and CYP 3A4 Luciferin-PPXE (V9910) and were adapted for 1,536-well microplates and an automated protocol. The control compounds furafylline for 1A2 (F124), sulfaphenazole for CYP 2C9 (S0758), ketoconazole for CYP 2C19 (K1003), quinidine for 2D6 (Q3625), and ketoconazole for 3A4 (K1003) were purchased from Sigma Aldrich (St. Louis, MO). Recombinant P450 enzymes were obtained from baculovirus constructs expressed in insect cells (BD/Gentest).
Medium-binding white solid Kalypsys plates used. Mixtures kept on ice. 1A2: 10 nM 1A2, 100 uM Luc-ME, 100 mM KPO4; 2C9: 10 nM 2C9, 100 uM Luc-H, 25 mM KPO4; 2C19: 5 nM 2C19, 10 uM Luc-H EGE, 50 mM KPO4; 2D6: 5 nM 2D6, 30 uM Luc-ME EGE, 100 mM KPO4; 3A4: 10 nM, 25 uM Luc-PPXE. All amounts are reflected in their final concentration, working concentration is 2x.
NADPH regeneration solution: 1.3 mM NADP+, 3.3 mM glucose-6-phosphate, 3.3 mM MgCl2, 0.4 U/mL glucose-6-phosphate dehydrogenase for all isozymes, 200 mM KPO4 for 3A4. Mixture prepared at RT but kept on ice during automated run.
RT incubation in auxilliary plate hotel for 1A2, 2D6, and 3A4; 37C for 2C9 and 2C19.
Keywords: P450, CYP1A2, CYP2C19, CYP2C9, CYP2D6, CYP3A4, Luciferase, MLSMR, MLSCN, NIH Roadmap, qHTS, NCGC
% is set by controls: 0 for no effect and ±100 for the full control effect.

Chain of Cytochrome P450 2D6 (Homo sapiens) (P10635 whole entry, looked up): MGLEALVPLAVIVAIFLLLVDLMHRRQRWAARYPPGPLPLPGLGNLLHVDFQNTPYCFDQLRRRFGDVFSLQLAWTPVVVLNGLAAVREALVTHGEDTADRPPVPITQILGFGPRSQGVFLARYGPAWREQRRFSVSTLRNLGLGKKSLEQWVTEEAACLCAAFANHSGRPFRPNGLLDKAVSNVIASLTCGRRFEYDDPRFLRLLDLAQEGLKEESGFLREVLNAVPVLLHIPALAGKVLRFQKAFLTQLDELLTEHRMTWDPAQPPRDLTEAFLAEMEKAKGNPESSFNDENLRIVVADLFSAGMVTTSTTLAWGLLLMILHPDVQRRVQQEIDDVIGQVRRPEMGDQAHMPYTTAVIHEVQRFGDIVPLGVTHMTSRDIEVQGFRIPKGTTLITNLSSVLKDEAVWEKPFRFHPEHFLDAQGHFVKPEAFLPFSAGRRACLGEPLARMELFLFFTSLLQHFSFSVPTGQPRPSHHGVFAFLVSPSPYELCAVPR

Structure (SMILES)	activity, negative = inhibition	AC50
C[C@@](Cc1ccc(O)c(O)c1)(NN)C(=O)O	-5.26%	
CC(=O)Nc1ccc(N2CCCCC2)cc1	-9.74%	
COC(=O)C(NS(=O)(=O)c1ccc(NC(C)=O)cc1)C(C)C (stereo unspecified)	-15%	
CC1(C)OC(C(N)=O)C(C(N)=O)O1 (stereo unspecified)	1%	
CCCCOC(=O)c1ccc(NC(=S)NC(=O)c2c(Cl)cnn2C)cc1	-16.6%	
CCCNC(=O)OC[C@@H]1O[C@H](CCO/N=C(\C)CCN2CCc3nc(-c4ccccc4)c(-c4ccccc4)cc3C2)C=C[C@@H]1Oc1ccc(OC)cc1	-6.26% [at 11.4 µM]	
CC(C)CN(CC(C)C)C1=N/C(=C\c2ccco2)C(=O)N1c1ccccc1	7.31%	
COc1ccc(C(=O)COC(=O)c2ccc(NC(=O)c3ccccc3)cc2)cc1	0.145%	
Cc1cc(C(C)(C)C)c(O)c(C)c1CC1=NCCN1		12.6 µM (active) and 3.98 µM (active) and 39.8 nM (active)
Oc1ccccc1-c1cc(-c2ccccc2)no1	-29.9%	
CC(=O)Nc1ccc(N2C(=O)CSC2c2c(F)cccc2Cl)cc1 (stereo unspecified)	-25.8%	
CC(C)NC(=O)CC(=O)N/N=C/c1ccc(F)cc1	-0.0465%	
Cc1ccc(CSC(N)=Nc2ccccc2)cc1C		0.794 µM (active)
COCCCN1C(=O)C(=O)/C(=C(/O)c2ccc(OC(C)C)c(C)c2)C1c1ccncc1 (stereo unspecified)	5.89%	
O=C(N/N=C\c1cn(-c2ccccc2)nc1-c1ccccc1)c1ccc(Br)o1	11.4%	
Cc1c(O)c(=O)n(-c2ccccc2)n1C	-4.44% [at 25.6 µM]	
O=C(NN=C1c2ccccc2-c2ccccc21)c1ccccn1	-9.72%	
C[N+](C)([O-])CCC=C1c2ccccc2CCc2ccccc21	-5.43% [at 11.4 µM]	
CCOCCCN1CC(C(=O)NCCc2ccc(C)cc2)CC1=O (stereo unspecified)		3.55 µM (active)
O=C(CN1CCCCC1)Nc1nnc(-c2ccc([N+](=O)[O-])cc2)s1		inactive
CC[n+]1c(/C=C/Nc2ccccc2)oc2ccccc21		1.41 µM (active)
CCCc1nnc(SCC(=O)N2CCCCC2C)n1CCCOC (stereo unspecified)	11.7%	
COC(=O)[C@H](C)[C@@H]1C[C@@]1(C)[C@@H](NC(=O)OCc1ccccc1)c1ccccc1	-2.56%	
COc1ccc(NC(=O)N2CC[C@@]3(CCCN(C(=O)c4cccc(F)c4)C3)C2)cc1	6.12%	
COc1ccc(COC(=O)N/N=C2/C[C@@H](O)[C@@H](O)[C@@H]3[C@@H]4C(=O)N(C(C)(C)C)C(=O)[C@H]4CC[C@@H]23)cc1	12.5% [at 11.4 µM]	
COc1ccccc1CNc1ccnc(-c2ccccc2Cl)n1		12.6 µM (active)

Structure (SMILES)	activity, negative = inhibition	AC50
N#Cc1nc(-c2cccs2)oc1NCc1ccccc1		4.47 µM (active)
COc1ccccc1CNC(=O)CSc1nc2nc(C)cc(C)n2n1		15.8 µM (active)
Cc1ccc(C(=O)Nc2cc(Cl)ccc2OC(=O)c2ccc(C)cc2)cc1	-21.9%	
N#CCCn1c(=O)c(-c2ccc(Cl)cc2)nc2cnc(Oc3cccc(Cl)c3)nc21	8.48%	
N#Cc1cccc(-c2cc(NCc3ccccc3)ncn2)c1	-10.1%	
COC(=O)[C@@]1(Cc2ccc(F)cc2)[C@@H]2C(=CC(=O)[C@H]2CC(=O)C(=O)N2CCCC2)CN1C(=O)c1ccccc1	-13.8%	
Cc1ccc(C(=O)N2C3C=CC(C3)C2(C(F)(F)F)C(F)(F)F)cc1 (stereo unspecified)	5.65%	
O=C(COc1ccccc1Cl)NC(=S)Nc1cccc(NC(=O)c2ccccc2Cl)c1	14.4%	
CC(C)C(=O)Nc1ccc(C(=O)NNC(=O)CCCOc2ccc(Cl)cc2Cl)cc1	-9.88%	
CN(C)Cc1cc(Cl)c(O)c(CN(C)C)c1	-14% [at 11.4 µM]	
C=C(C)CN(CC#N)CC(=C)C	5.94% [at 11.4 µM]	
Cc1nc(C(=O)Nc2cccc(Cl)c2Cl)nn1-c1cc(OC(C)C)c(Cl)cc1Cl	10.4%	
C#CCCCO/N=C1/C[C@@H](O)[C@@H](O)[C@@H]2[C@@H]3C(=O)N(CCC(=O)OCC)C(=O)[C@H]3CC[C@@H]12	-5.32% [at 11.4 µM]	
Cc1ccc(S(=O)(=O)N[C@H](C(=O)Oc2ccc3c(C(F)(F)F)cc(=O)oc3c2)c2ccccc2)cc1	-6.64%	
CC(=O)OC[C@H]1O[C@@H](O/N=C(\C)CCC(=O)OC[C@@H]2O[C@H](C#Cc3ccccc3)C=C[C@@H]2Oc2ccc(C)cc2)[C@H](OC(C)=O)[C@@H](OC(C)=O)[C@H]1OC(C)=O		3.98 µM (active)
CCOc1ccc2nc(NC(=O)c3ccc(S(=O)(=O)N4CCOCC4)cc3)sc2c1	-6.21%	
O=C(O)Cc1ccc(O)c(O)c1	-3.67%	
COc1cc(O)c2c(O)c3c(c4c2c1[C@@]1(C4)C(C)=CCCC1(C)C)[C@H](O)[C@@]1(O)CC(=O)C(C(N)=O)=C(O)[C@]1(O)C3=O	-15.8% [at 11.4 µM]	
Cc1cccc(CNc2ncncc2-c2ccccc2C(F)(F)F)c1		12.6 µM (active)
CN(C)Cc1ccccc1-c1cncnc1NCc1cccnc1		6.31 µM (active)
NS(=O)(=O)c1ccc(N=Nc2ccc[nH]c2=O)cc1	-6.28% [at 11.4 µM]	
COC(=O)[C@@]1(Cc2ccc(F)cc2)[C@@H]2[C@@H](CC(=O)[C@H]2CC(=O)C(=O)N(C)C)CN1C(=O)c1ccccc1	1.19%	
C/C(=C\C(=O)c1ccc(Br)cc1)NCc1ccc2c(c1)OCO2		7.94 µM (active)
COc1ccc(CSc2nnnn2C)cc1[N+](=O)[O-]	-1.53%	
Cc1ccc2[nH]c3c(c2c1)CN(C(=O)CN1c2ccc(F)cc2CCC1C)CC3 (stereo unspecified)	-14.4%	
